Measurements from PubChem BioAssay (NCATS).
Inconclusive results are not listed. Activity calls are given as the source filed them. Unless noted, the call rests on the fitted dose curve; in most records, active means well fitted curve in either direction with a large enough effect (not every such curve was filed as active); inconclusive means small, poorly fitted or top-dose-only effect, or another doubt; inactive means flat fitted curve, though single readings scatter.

Key:
[1] = target: Lysosomal acid glucosylceramidase (Homo sapiens) (UniProt P04062); experiment: Glucocerebrosidase-p2 (AID 348; in the data active means potency below about 10 µM; further: potency means the concentration at half of the fitted maximal effect); settings: purified GBA, blue fluorogenic substrate, 40 min
Chain of Lysosomal acid glucosylceramidase (Homo sapiens) (P04062 whole entry, looked up): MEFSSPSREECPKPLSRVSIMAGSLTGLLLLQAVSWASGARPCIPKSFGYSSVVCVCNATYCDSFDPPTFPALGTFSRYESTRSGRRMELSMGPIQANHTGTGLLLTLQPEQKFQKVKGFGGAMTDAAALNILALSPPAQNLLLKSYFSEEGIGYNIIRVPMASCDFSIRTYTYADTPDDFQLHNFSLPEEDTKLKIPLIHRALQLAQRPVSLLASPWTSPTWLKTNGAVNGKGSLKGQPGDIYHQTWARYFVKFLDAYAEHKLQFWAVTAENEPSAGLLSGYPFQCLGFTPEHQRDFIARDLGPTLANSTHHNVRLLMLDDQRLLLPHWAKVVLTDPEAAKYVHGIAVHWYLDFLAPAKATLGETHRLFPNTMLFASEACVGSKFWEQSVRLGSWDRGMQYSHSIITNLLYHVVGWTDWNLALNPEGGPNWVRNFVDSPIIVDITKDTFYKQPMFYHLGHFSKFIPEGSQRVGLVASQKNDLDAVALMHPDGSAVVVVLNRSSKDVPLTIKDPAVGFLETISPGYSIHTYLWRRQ
Outline: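 Compounds titrated from 0.6 nM upwards against 0.2 nM enzyme in pH 5.9 citric acid/KH2PO4, taurocholate, tween-20; blue fluorogenic substrate 80 uM, 40 min room temperature, stopped and read Ex 365/Em 440 for AC50.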

[2] = AP1 Signaling Pathway (AID 357); settings: ME-180 AP-1-bla reporter, EGF-induced, beta-lactamase ratio, 5 h; at 7.69 µM (top of the series) unless noted; further: on the % scale 0 is the no-effect control and ±100 the full control effect
Outline: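 AP-1-bla ME-180 cells with beta-lactamase reporter under AP-1 response element, stimulated with EC50 EGF; compounds titrated, 5 hours at 37 degrees Celsius. CCF4 read at 460/530 nm ratio; positive and negative modulators judged by AC50.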

[3] = NFAT Signaling Pathway (AID 444); settings: Jurkat NFAT-bla M1, carbachol, beta-lactamase ratio, 5 h; at 7.69 µM (top of the series) unless noted;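 further: carbachol stimulus at about its EC50 of 1 µM final; on the % scale 0 is the no-effect control and ±100 the full control effect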
Outline: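 Read-out: CCF4 FRET ratio (460 nm/530 nm) after 1 h RT dye loading, used for %activity and AC50 from titration series. Cells: Jurkat NFAT-β-lactamase/M1 line, treated with compound plus 1 uM carbachol for 5 h, 37 °C.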

[4] = Stat Signaling Pathway (AID 446); settings: ME-180 (cervical carcinoma) SIE beta-lactamase reporter, IL-6 stimulated, 5 h; at 7.69 µM (top of the series) unless noted;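 further: ME-180 cervical cancer cells given 40 pM IL-6 alongside compound; SIE-controlled beta-lactamase reporter measured as 460/530 nm FRET emission ratio; on the % scale 0 is the no-effect control and ±100 the full control effect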
Outline: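 IL-6/STAT signaling read in ME-180 cells via an SIE beta-lactamase reporter. Stimulus was 40 pM IL-6 (its AC50) for 5 hrs, so both activation and inhibition register.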

[5] = target: Glucocorticoid receptor (Homo sapiens) (UniProt P04150); experiment: GR-GFP Redistribution (AID 450;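 active means compounds whose dose series gives a full or clear partial fitted curve of increased nuclear translocation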; further: potency means the concentration at half of the fitted maximal effect); settings: U2OS GR-GFP nuclear translocation, laser cytometry, 2 h
Chain of Glucocorticoid receptor (Homo sapiens) (P04150 whole entry, looked up, the tested form may be a part): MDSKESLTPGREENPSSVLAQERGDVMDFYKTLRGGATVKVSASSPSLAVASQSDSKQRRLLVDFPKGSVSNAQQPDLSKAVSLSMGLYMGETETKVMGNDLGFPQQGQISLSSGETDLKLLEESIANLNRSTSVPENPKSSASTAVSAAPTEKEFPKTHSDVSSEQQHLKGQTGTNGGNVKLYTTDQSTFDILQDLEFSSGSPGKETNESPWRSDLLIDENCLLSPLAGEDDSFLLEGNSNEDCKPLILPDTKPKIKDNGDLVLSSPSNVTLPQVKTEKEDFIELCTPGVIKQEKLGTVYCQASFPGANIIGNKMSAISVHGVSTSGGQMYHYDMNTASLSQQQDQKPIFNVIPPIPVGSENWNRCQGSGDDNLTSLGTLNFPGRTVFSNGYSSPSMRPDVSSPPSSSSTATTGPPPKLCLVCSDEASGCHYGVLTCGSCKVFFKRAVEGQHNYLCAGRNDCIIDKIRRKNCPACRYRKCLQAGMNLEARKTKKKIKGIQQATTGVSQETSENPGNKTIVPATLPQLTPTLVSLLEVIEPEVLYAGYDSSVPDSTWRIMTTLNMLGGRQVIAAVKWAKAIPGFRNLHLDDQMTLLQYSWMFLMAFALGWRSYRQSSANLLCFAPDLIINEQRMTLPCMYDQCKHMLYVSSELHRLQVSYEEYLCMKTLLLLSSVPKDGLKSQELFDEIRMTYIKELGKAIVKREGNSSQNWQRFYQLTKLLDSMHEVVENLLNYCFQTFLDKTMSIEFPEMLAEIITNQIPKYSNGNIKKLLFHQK

[6] = target: Glucocorticoid receptor (Homo sapiens) (UniProt P04150); experiment: GR-EFC Redistribution (AID 451; calls by dose curve; further: potency means the concentration at half of the fitted maximal effect); settings: CHO-K1 GR-EFC translocation, beta-gal luminescence, 2 h
Outline: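 Translocation of GR-ED fusion to nuclear EA restores b-gal, read by luminescence after 1 h room-temperature detection. Engineered CHO-K1 biosensor cells, 1,000/well, exposed 2 h at 37 C to titrations up to 46 uM final.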

[7] = target: Mitogen-activated protein kinase 10 (Mus musculus) (UniProt Q61831); experiment: JNK3 AlphaScreen Assay (AID 530); settings: JNK3 lysate, c-Jun phosphorylation; series mostly up to 57.1 µM;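 further: kinase came from lysate of stimulated human HepG2 cells; signal reports phosphorylation of biotinylated GST-cJun 1-79 at Ser73 with 10 µM ATP; on the % scale 0 is the no-effect control and ±100 the full control effect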
Outline: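 Room-temperature AlphaScreen kinase assay; pre-activated HepG2 lysate as JNK3 source, biotin-GST-cJun(1-79) substrate, 10 uM ATP, compound 15 min preincubation.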

[8] = target: 3',5'-cyclic-AMP phosphodiesterase 4B (Homo sapiens) (UniProt Q07343); experiment: qHTS Assay for Inhibitors of PDE-IV (AID 607; active means well fitted activation curve with a large enough effect in the main read-out, with a control signal flat, not every such curve was filed as active; further: % of control where 0% means no effect); settings: HEK293 ACTOne CNG channel cells, membrane potential fluorescence; series mostly up to 22.9 µM
Chain of 3',5'-cyclic-AMP phosphodiesterase 4B (Homo sapiens) (Q07343 whole entry, looked up): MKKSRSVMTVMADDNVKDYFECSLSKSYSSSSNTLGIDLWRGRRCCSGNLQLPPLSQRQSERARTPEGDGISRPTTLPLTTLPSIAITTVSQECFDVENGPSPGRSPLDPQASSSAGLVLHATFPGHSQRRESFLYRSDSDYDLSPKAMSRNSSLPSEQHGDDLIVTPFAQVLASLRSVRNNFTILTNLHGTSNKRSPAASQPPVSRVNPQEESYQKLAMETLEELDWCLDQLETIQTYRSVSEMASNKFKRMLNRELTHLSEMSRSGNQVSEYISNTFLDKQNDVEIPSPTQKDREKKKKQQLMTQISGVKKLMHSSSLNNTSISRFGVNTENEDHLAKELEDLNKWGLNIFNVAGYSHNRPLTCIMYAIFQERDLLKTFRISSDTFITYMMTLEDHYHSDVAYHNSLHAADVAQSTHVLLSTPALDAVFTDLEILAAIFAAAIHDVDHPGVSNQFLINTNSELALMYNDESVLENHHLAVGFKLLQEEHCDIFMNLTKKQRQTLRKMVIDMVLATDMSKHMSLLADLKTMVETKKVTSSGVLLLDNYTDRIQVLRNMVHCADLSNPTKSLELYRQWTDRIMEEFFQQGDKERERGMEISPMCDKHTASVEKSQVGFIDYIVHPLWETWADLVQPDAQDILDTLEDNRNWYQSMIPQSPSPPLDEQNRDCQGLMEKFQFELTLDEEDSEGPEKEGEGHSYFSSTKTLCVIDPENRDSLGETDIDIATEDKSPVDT
Outline: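 Live HEK293 cells with a modified cyclic nucleotide-gated (CNG) channel report intracellular cAMP via membrane-potential dye fluorescence (ex 535/em 590 nm). Endogenous PDE-IV was targeted. Compounds were tested at up to 22.9 uM final; RO 20-1724 100 uM served as control.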

[9] = qHTS Assay for Lipid Storage Modulators (AID 1519; calls by dose curve); settings: Drosophila S3 cells, BODIPY lipid droplet/cell ratio, laser cytometry, cells loaded with oleic acid; for activity change, negative = inhibition: at 57.5 µM (top of the series)
Outline: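 Cells seeded at 5,000 per well were treated with compounds over a concentration series and loaded with oleic acid (400 uM, as added). Lipid droplet fluorescence (488 nm excitation, 500-530 nm channel) was read by laser-scanning cytometry and normalized to 20 uM Triacsin C.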

[10] = target: Cytochrome P450 1A2 (Homo sapiens) (UniProt P05177); experiment: p450-cyp1a2 (AID 410; calls by dose curve; further: potency means the concentration at half of the fitted maximal effect); settings: recombinant CYP1A2, luciferin-ME demethylation, luminescence; series mostly up to 57 µM
Chain of Cytochrome P450 1A2 (Homo sapiens) (P05177 whole entry, looked up): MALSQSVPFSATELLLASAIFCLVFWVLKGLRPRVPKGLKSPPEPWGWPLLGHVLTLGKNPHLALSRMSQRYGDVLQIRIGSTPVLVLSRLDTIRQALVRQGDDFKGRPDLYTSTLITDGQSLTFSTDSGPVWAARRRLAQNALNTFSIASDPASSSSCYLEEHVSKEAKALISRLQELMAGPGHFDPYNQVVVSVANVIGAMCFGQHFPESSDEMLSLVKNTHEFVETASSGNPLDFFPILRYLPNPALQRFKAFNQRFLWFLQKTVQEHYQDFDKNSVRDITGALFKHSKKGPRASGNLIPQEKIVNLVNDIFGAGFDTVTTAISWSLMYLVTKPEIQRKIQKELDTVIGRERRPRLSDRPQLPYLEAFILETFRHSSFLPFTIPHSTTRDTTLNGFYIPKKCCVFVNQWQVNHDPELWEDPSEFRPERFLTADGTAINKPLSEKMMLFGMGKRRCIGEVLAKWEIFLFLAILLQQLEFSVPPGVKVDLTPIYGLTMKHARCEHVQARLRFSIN
Outline: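 Human CYP1A2 (20nM) demethylated Luciferin-ME at its Km (100uM) in 100mM KPO4. After 10 min compound preincubation, NADPH regeneration ran the reaction 60 min at room temperature. Luciferin was read by luminescence, normalized to 57 uM furafylline.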

[11] = target: Cytochrome P450 3A4 (Homo sapiens) (UniProt P08684); experiment: qHTS Assay for Activators of Cytochrome P450 3A4 (AID 885; active means well fitted curve in the direction sought with a large enough effect; an effect the other way counts as inactive or inconclusive; further: nearly all actives have a fitted effect of over 65% in size); settings: recombinant CYP3A4, Luciferin-PPXE luminescence, 60 min; series mostly up to 57.1 µM
Chain of Cytochrome P450 3A4 (Homo sapiens) (P08684 whole entry, looked up): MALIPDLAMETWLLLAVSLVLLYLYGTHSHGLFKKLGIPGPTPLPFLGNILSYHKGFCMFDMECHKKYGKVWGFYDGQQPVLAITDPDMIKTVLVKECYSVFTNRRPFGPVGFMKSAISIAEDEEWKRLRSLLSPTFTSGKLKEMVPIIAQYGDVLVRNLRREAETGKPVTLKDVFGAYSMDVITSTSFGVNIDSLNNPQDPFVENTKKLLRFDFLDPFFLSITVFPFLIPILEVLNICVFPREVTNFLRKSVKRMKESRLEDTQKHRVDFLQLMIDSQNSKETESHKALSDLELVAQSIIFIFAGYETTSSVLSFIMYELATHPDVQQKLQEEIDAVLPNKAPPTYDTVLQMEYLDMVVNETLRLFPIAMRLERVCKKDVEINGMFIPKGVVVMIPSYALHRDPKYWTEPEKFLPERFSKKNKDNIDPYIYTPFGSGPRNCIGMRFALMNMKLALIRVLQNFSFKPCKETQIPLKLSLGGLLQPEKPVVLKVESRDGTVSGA
Outline: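 Quantitative HTS format: compounds preincubated with 20nM human CYP3A4 and Luciferin-PPXE substrate at KM, reaction started by NADPH regeneration, stopped after 60 min, luciferase luminescence read 20 min later.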

[12] = target: Cytochrome P450 2D6 (Homo sapiens) (UniProt P10635); experiment: qHTS Assay for Inhibitors and Substrates of Cytochrome P450 2D6 (AID 891; active means well fitted curve in the direction sought with a large enough effect; an effect the other way counts as inactive or inconclusive; further: potency means the concentration at half of the fitted maximal effect; nearly all actives have a fitted effect of over 60% in size); settings: recombinant CYP2D6, luciferin-ME EGE luminescence; series mostly up to 57.1 µM
Chain of Cytochrome P450 2D6 (Homo sapiens) (P10635 whole entry, looked up): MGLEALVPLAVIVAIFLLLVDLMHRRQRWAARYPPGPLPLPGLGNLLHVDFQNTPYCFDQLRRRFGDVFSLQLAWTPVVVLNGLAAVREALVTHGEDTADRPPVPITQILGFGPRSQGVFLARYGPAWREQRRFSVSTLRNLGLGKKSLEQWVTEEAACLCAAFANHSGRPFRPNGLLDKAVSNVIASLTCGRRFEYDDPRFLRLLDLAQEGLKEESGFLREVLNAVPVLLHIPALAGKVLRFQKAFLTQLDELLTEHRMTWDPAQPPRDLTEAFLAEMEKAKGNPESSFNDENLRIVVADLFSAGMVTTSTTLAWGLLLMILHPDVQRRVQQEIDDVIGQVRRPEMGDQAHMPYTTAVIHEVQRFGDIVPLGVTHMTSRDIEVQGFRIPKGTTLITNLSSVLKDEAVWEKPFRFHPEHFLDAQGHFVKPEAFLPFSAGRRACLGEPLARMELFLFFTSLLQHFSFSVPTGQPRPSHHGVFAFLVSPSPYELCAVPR
Outline: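 Human CYP2D6 (5 nM) with 30 uM Luciferin-ME EGE (at Km) in 100 mM KPO4, compound preincubated 10 min, then NADPH regeneration system for 60 min at room temperature. Luciferin read by luminescence; normalized to 1.43 uM quinidine.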

[13] = target: Ubiquitin carboxyl-terminal hydrolase 1 (Homo sapiens) (UniProt O94782); experiment: Inhibitors of USP1/UAF1: Pilot qHTS (AID 504865; active means well fitted curve in the direction sought with a large enough effect; an effect the other way counts as inactive or inconclusive;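 further: rhodamine fluorescence freed from ubiquitin-rhodamine substrate followed over time; top concentration of the series differs between compounds; on the % scale 0 is the no-effect control and ±100 the full control effect; nearly all actives have a fitted effect of over 35% in size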); settings: purified USP1/UAF1, Ub-rhodamine cleavage fluorescence; series mostly up to 54.9 µM
Chain of Ubiquitin carboxyl-terminal hydrolase 1 (Homo sapiens) (O94782 whole entry, looked up): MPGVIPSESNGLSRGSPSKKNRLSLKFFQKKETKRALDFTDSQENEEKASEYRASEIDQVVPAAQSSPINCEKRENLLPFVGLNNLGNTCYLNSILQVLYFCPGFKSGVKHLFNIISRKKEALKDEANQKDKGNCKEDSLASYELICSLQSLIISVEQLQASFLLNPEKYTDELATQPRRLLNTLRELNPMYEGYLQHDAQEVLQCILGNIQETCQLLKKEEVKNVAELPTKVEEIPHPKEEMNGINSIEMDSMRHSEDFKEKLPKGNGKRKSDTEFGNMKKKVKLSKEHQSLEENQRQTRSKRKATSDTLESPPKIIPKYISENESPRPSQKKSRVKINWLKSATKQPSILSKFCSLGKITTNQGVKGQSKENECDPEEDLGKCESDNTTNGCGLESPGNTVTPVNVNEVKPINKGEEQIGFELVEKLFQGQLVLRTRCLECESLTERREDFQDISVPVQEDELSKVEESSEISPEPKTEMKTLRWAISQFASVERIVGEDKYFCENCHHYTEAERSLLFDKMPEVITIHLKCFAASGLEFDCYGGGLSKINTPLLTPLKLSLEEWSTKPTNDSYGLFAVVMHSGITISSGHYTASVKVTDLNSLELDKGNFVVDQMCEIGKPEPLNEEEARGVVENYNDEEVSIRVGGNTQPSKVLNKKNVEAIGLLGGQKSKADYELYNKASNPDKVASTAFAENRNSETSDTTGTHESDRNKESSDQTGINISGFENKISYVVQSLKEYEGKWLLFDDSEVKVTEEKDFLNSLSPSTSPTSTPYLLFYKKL
Outline: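 USP1/UAF1 complex (1nM) preincubated with compound 15 min at room temperature, then Ub-Rho substrate (150nM final) added. Fluorescence read kinetically at 480/540 nm, 6 reads every 60 seconds. Buffer: 50mM HEPES pH 7.8, 0.5mM EDTA, 0.1 mg/ml BSA, 1mM TCEP, 0.01% Tween-20.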

[14] = measured here: cell count channel max response
[15] = measured here: lipid channel max response

O=c1c(CCc2ccccc2)nc2cnc(N3CCOCC3)nc2n1C[C@H]1CCCO1
-6.55%: max response [9, 15]
-5.26%: max response [9, 14]
inactive: Potency [1] > 11.4 µM | activity change, negative = inhibition [2] -13.7% | activity change, negative = inhibition [3] -4.34% | activity, negative = inhibition [4] -10.8% | Potency [5] > 9.22 µM | Potency [6] > 46 µM | Potency [7] | Potency [8] | activity change, negative = inhibition [9] -15.5%

O=C(c1ccco1)N1CCC2(CC1)CCN(c1ccncc1)CC2
-3.62%: max response [9, 14]
inactive: Potency [1] > 11.4 µM | activity change, negative = inhibition [2] -14.6% | activity, negative = inhibition [4] 11.2% | Potency [6] > 46 µM | Potency [7] | Potency [8] | activity change, negative = inhibition [9] 3.95%
0.777%: max response [9, 15]

c1ccc(Nc2ncnc3ccc(-c4ccc5c(c4)OCO5)cc23)cc1
inactive: Potency [1] > 11.4 µM | activity, negative = inhibition [4] 8.5% | Potency [5] > 46 µM | Potency [6] > 46 µM | Potency [7] | Potency [11] | activity change, negative = inhibition [9] 5.31%
-7.25%: max response [9, 15]
active: Potency [10] 0.251 µM | Potency [12] 0.126 µM
-12.2%: max response [9, 14]

O=c1c(-c2cc(F)cc(F)c2)nc2cnc(Oc3ccccc3)nc2n1C[C@H]1CCCO1
10.1%: max response [9, 15]
13.2%: max response [9, 14]
inactive: Potency [1] > 11.4 µM | activity change, negative = inhibition [2] -12.8% | activity change, negative = inhibition [3] -1.84% | activity, negative = inhibition [4] -1.6% | Potency [5] > 9.22 µM | Potency [6] > 46 µM | Potency [7] | Potency [8] | Potency [11] | activity change, negative = inhibition [9] -6.47%

CN(C)C(=O)c1ccc(-c2nc(NCc3cccnc3)c3ccccc3n2)cc1
active: Potency [10] 10 µM
inactive: Potency [1] > 11.4 µM | activity change, negative = inhibition [3] 9.73% | Potency [5] > 46 µM | Potency [6] > 46 µM | Potency [8] | Potency [11] | activity change, negative = inhibition [9] 8.76% | Potency [13]
24.6%: max response [9, 15]
17%: max response [9, 14]

O=C(c1cccc(F)c1)N1CCC2(CCCN(c3ccccn3)C2)CC1
inactive: Potency [1] > 11.4 µM | activity change, negative = inhibition [2] -14% | activity, negative = inhibition [4] -2.13% | Potency [6] > 46 µM | Potency [7] | Potency [8] | activity change, negative = inhibition [9] 6.75%
21.3%: max response [9, 15]
9.06%: max response [9, 14]

O=C(c1cnccn1)N1CCC2(CCN(Cc3ccncc3)CC2)CC1
inactive: Potency [1] > 11.4 µM | activity change, negative = inhibition [2] -11.5% | activity change, negative = inhibition [3] -19.7% | activity, negative = inhibition [4] -8.42% | Potency [6] > 46 µM | Potency [7] | Potency [8] | activity change, negative = inhibition [9] 3.75%
8.61%: max response [9, 15]
2.59%: max response [9, 14]

O=S(=O)(c1ccccc1)N1CCC2(CCN(c3ccncc3)CC2)CC1
17%: max response [9, 15]
9.97%: max response [9, 14]
inactive: Potency [1] > 11.4 µM | activity change, negative = inhibition [2] 2.08% | activity, negative = inhibition [4] 1.98% | Potency [6] > 46 µM | Potency [7] | Potency [8] | activity change, negative = inhibition [9] 3.52%
